Experimental data taken from PubChem BioAssay (NCI).
This is part of a sample that, as a whole, favours compounds with a hit. Of some 79,000 tested, about 15% had one in any assay. Values without a mark were called inactive. Calls of active or inactive are those of the source. No stated cut-off is given here; in the data, active means growth inhibition above about 70%; inactive means the rest.

Experiments:
[1] = NCI Yeast Anticancer Drug Screen. Data for the rad50 strain (AID 155);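 further: 0% = growth of vehicle-only cultures of the same strain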; conditions: S. cerevisiae rad50 strain growth inhibition; at 50.0 µM; hits give high values
Procedure, shortened: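 DNA repair mutant yeast, compound exposure, growth read-out; inhibition is taken relative to vehicle.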

[2] = NCI Yeast Anticancer Drug Screen. Data for the mec2-1 strain (AID 157); conditions: S. cerevisiae mec2-1 strain, at 50.0 µM, hits give high values
Procedure, shortened: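 Mutant yeast (mec2-1) grown with compound; growth inhibition relative to vehicle control reported.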

[3] = NCI Yeast Anticancer Drug Screen. Data for the sgs1 mgt1 strain (AID 161);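 further: 0% = growth of cultures given vehicle only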; conditions: S. cerevisiae sgs1 mgt1 strain, at 50.0 µM, hits give high values
Procedure, shortened: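 Compounds are added to genetically altered yeast, and growth is compared with cultures given vehicle alone to give percent inhibition.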

[4] = NCI Yeast Anticancer Drug Screen. Data for the cln2 rad14 strain (AID 165);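 further: 0% = growth equal to vehicle treated cultures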; conditions: S. cerevisiae cln2 rad14 strain, at 50.0 µM, hits give high values
Procedure, shortened: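 Readout is yeast growth inhibition versus vehicle-treated controls, using a strain with cln2 and rad14 alterations exposed to compound.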

[5] = NCI Yeast Anticancer Drug Screen. Data for the bub3 strain (AID 167); conditions: S. cerevisiae bub3 mutant strain, at 50.0 µM, hits give high values
Procedure, shortened: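 In this screen, a yeast mutant lacking normal mitotic checkpoint function is challenged with compound. Relative growth versus vehicle gives the inhibition value.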

[6] = NCI Yeast Anticancer Drug Screen. Data for the mlh1 rad18 strain (AID 175); conditions: S. cerevisiae mlh1 rad18 strain growth inhibition; at 50.0 µM; hits give high values
Procedure, shortened: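 Genetically defined yeast (DNA repair-deficient) exposed to compounds; growth inhibition determined relative to vehicle.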

Row | SMILES | growth inhibition [1] | growth inhibition [2] | growth inhibition [3] | growth inhibition [4] | growth inhibition [5] | growth inhibition [6]
1 | COc1ccc2[nH]cc(CCN(C)C)c2c1 | 4.8% | -24.8% | 1.85% | 17.1% | -1.6% | -9.85%
2 | NCC(=O)c1ccc(O)c(O)c1 | -8.85% | -7.05% | -4.35% | 2.8% | 16.4% | -8.55%
3 | NC(=O)c1cc([N+](=O)[O-])c(N(CCCl)CCCl)c([N+](=O)[O-])c1 | 13.8% | 17.1% | 5.05% | 17.9% | -1.55% | 17.8%
4 | COC(=O)C1C(OC(=O)c2ccccc2)CC2CCC1N2C(N)=O (stereo unspecified) | -12.6% | -0.75% | -8.05% | -23% | -15.9% | 3.3%
5 | CC(C)(O)/C=C/C(=O)[C@](C)(O)[C@H]1[C@H](O)C[C@@]2(C)[C@@H]3CC=C4[C@@H](C[C@H](O)C(=O)C4(C)C)[C@]3(C)C(=O)C[C@]12C | 8.3% | -14.6% | -6.7% | 0.55% | -12.8% | 1.8%
6 | O=C1NCN(c2ccccc2)C12CCN(Cc1ccccc1)CC2 | -4.6% | -23.7% | 14.6% | 12.3% | 3.1% | 5.5%
7 | N#CCCSCCC#N | 25.4% | 6.55% | 14.1% | 3.7% | 6.8% | 4.6%
8 | CC1=CC2OC3CC4OC(=O)/C=C/C=C/C(=O)OCC/C(C)=C/C(=O)OCC2(CC1O)C4(C)C31CO1 (stereo unspecified) | 92.3% (active) | 93.6% (active) | 93% (active) | 91.7% (active) | 91.8% (active) | 90.9% (active)
9 | O=C(O)Cc1ccc(O)c(O)c1.[Pt].c1ccc([PH+](c2ccccc2)c2ccccc2)cc1.c1ccc([PH+](c2ccccc2)c2ccccc2)cc1 | 43.2% | 33.9% | 37.8% | 42.5% | 26.5% | 63.9%
10 | O=C1NC(=O)C(O)(Cc2ccccn2)C(=O)N1 | 9.9% | 6.45% | 13.5% | 13.2% | -21.1% | -6.65%
11 | NC(CCC(=O)NC(CSc1ccc([N+](=O)[O-])cc1[N+](=O)[O-])C(=O)NCC(=O)O)C(=O)O (stereo unspecified) | 0.05% | -4.75% | 12.2% | 8.7% | 3.2% | -11.1%
12 | CCC(=O)OC1(c2ccccc2)CCN(C/C=C/c2cccc3ccccc23)CC1 | 86.3% (active) | 76.2% (active) | 89% (active) | 62.8% | 83% (active) | 87.2% (active)
13 | COc1cc(/C=N/NC(=O)CN(C)C)cc(OC)c1N(CCCl)CCCl | 8.85% | 10.4% | -15.7% | 17.9% | -2.25% | 5.2%
14 | CCC1C(=O)NC(=O)N(c2ccccc2)C1=O (stereo unspecified) | 13.7% | -8.3% | -3.25% | -39.4% | 3.1% | -6%
15 | O=c1c(O)c(-c2ccccc2)oc2ccccc12 | 12.6% | 14.8% | 35.5% | 15.6% | 42.5% | 34.8%
16 | COC1=CC2CCC3C(CCC4(C)C(OC(C)=O)CCC34)C2(C)CC1 (stereo unspecified) | 13.2% | 10.8% | 1.2% | 4.1% | -13.3% | -6.8%
17 | CC(=O)OC1CCC2(CO)C(CCC3C4CCC(=O)C4(C)CCC32)C1 (stereo unspecified) | 14.1% | -4.25% | 0.3% | 11.9% | 5.3% | 21.8%
18 | O=c1n(Cc2ccccc2)c2ccccc2n1CC1CS1 (stereo unspecified) | 55.5% | 21.4% | 62.9% | 4.75% | 15.8% | 31.1%
19 | OCCN1CCN(c2cccc(Cl)c2)CC1 | -7.5% | -12.7% | -34.6% | -11.1% | -8.05% | -4.8%
20 | CC(=O)C1CCC2C3CCC4CC(O)CCC4(C)C3CCC12C (stereo unspecified) | 6.2% | -59% | 16.8% | 26.8% | 10% | -7.3%
21 | CNC(=O)Oc1cccc2c(OC3OC(CO)C(O)C(O)C3O)cccc12 (stereo unspecified) | -25.5% | 19.4% | -12.8% | -16.7% | 2.05% | -23.9%

Row | SMILES | growth inhibition [1] | growth inhibition [2] | growth inhibition [3] | growth inhibition [4] | growth inhibition [5] | growth inhibition [6]
22 | CC1(C)N=C(N/N=C/c2ccccc2)SP1(=O)NNc1ncccn1 (stereo unspecified) | -7.85% | 0.95% | -20.1% | 2.35% | 3.55% | 1.25%
23 | CCCCC(CC)CC1C(=O)NC(=S)NC1=O (stereo unspecified) | -3.7% | 5.55% | -17.8% | -37.1% | -0.05% | 6.35%
24 | CC(C)(C#N)O[N+](=O)[O-] | 0.1% | 7.3% | -4.7% | -16.8% | -0.7% | 0.2%
25 | COC(=O)CCc1ccc(NP(=O)(Oc2ccccc2)N(CCCl)CCCl)cc1 (stereo unspecified) | 13.3% | 20.2% | 23.4% | 35.8% | 12.2% | -8.55%
26 | [I][Hg][CH]1CCC2CCCC1O2 (stereo unspecified) | 99.7% (active) | 99.6% (active) | 99.8% (active) | 99% (active) | 98.8% (active) | 99.7% (active)
27 | Brc1ccc(Oc2ccc(Br)cc2Br)c(Br)c1 | 13.9% | -21.5% | 8.2% | 2% | 21.6% | 32.4%
28 | O=C(Nc1ccccc1F)C(Cl)(Cl)Cl | 6.55% | -5.2% | 9.3% | -5% | 16.7% | 26.2%
29 | Cc1cc(C)[c]([Hg][Cl])c(C)c1 | 98.5% (active) | 98.7% (active) | 98.7% (active) | 96.2% (active) | 98.7% (active) | 97.8% (active)
30 | O=C(c1ccc(Cl)cc1)N1CCOCC1 | -4.45% | -15.2% | -7.6% | -29.4% | -53% | -7.95%
31 | CC(C)=CCC12Cc3ccc(O)cc3C(C(C)CN1)C2C (stereo unspecified) | -1.5% | 9.8% | 27.8% | 11.8% | 10.7% | 25.7%
32 | CNC(C)Cc1ccccc1OC (stereo unspecified) | -10.8% | -12.4% | -1.2% | 2.65% | -4.55% | 11.4%
33 | CCCC(C)SP(=S)(SC(C)CCC)SC(C)CCC (stereo unspecified) | 4.1% | -11.3% | -1.9% | -43.3% | 2.85% | 19.6%
34 | Cc1cccc2c1[se]c1ccccc12 | -11.5% | -3.85% | -12% | 4.45% | 2.7% | -17.1%
35 | CC1=C(\C=C/C(C)=C/C=C/C(C)=C/C=C/C=C(C)\C=C\C=C(C)/C=C/C2=C(C)CCCC2(C)C)C(C)(C)CCC1 | 28.8% | 9.35% | 27.1% | 26.4% | 37.2% | 45.5%
36 | CC(C)c1cc2c(cc1O)C1(C)CCCC(C)(C)C1=CC2=O (stereo unspecified) | -1.65% | -28.9% | -8.15% | -17% | -5.8% | -13.1%
37 | CCOC(=O)CNCCC1(CC)C(=O)NC(=O)NC1=O | -0.55% | -8.2% | 2.15% | -37.2% | -0.6% | -12.8%
38 | O=C(O)c1ccc(CI)cc1 | -9.6% | -11.9% | 6% | 9% | 15.2% | -16.9%
39 | COP(=O)(OC)C(C)(C)NC(=O)NC(F)(F)F | -1.9% | -14.9% | -24.6% | 28.9% | 11.1% | -4.25%
40 | CN(C)C(=O)c1nnsc1NN=O | 32% | 33.7% | -35.1% | 8.35% | -14.4% | 9.35%
41 | C/C=C1/CN2C3C[C@H]1C(CO)(C(=O)OC)[C@H]2Cc1c3n(C)c2ccccc12 (stereo partly specified) | -1.2% | -4.35% | 16.7% | -0.1% | 7% | -8.9%
